A selection: hits, their analogues and other compounds. The true share with any hit is near 3%.
KLF5 inhibitor: suppresses KLF5 promoter-driven expression | inhibition, % at 5 µM | AID 1700 | 290,000 compounds, 0.23% hits | DLD-1 KLF5 promoter-luciferase reporter, luminescence;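 active = inhibition above a per-plate limit of that plate's mean compound inhibition plus 3 SD, cut at about 60% in these data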;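 note: higher means less KLF5 promoter-driven luciferase light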
SKKanGAS inh: inhibitors of SKKanGAS S. pyogenes growth in kanamycin (SK-promoter or general growth effect). BacTiter-Glo, 6 h. inhibition, % at 7.5 µM. 300,000 compounds, 1.3% hits;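 active = mean replicate score, as percent of positive control median, at least 50; inconclusive = mean below 50 but one replicate at or above 50; inactive = mean and every replicate below 50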;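 note: strain carries kanamycin resistance gene driven by streptokinase promoter and grows in 40 µg/ml kanamycin; loss of luminescence reflects streptokinase promoter inhibition or plain growth inhibition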
IEC-6 cytotox: counter-screen for KLF5 inhibitors: cytotoxicity in IEC-6 cells; IEC-6 cytotoxicity, luminescence viability; inhibition, % at 5 µM; 290,000 compounds, 0.78% hits; in the data active = inhibition above about 22%
aSyn 5UTR inh: MLPCN primary screen, SNCA 5' untranslated region; inhibition, % (tested at 7.5 µM); 300,000 compounds, 0.82% hits; alpha-synuclein 5'UTR reporter, inhibitor activity; AID 1813; in the data active = inhibition above about 60%; inconclusive = no clear call, values can overlap the other calls;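 note: H4 neuroglioblastoma cells stably carrying SNCA 5'UTR luciferase fusion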
CSC inhib: blocks cancer stem cells; cancer stem cell-like cells viability, luminescence; 300,000 compounds, 1.1% hits; inhibition, % at 7.5 µM; AID 2717; in the data active = inhibition above about 75%; inconclusive = no clear call, values can overlap the other calls; tested in HMLE shEcad cells
Large screens that a line does not name were inactive.

COc1ccc(S(=O)(=O)NNC(=O)C23CC4CC(CC(C4)C2)C3)cc1[N+](=O)[O-]	none (no result: KLF5 inhibitor, IEC-6 cytotox)
O=C(CCCCn1c(=O)c2ccccc2n(Cc2ccccc2F)c1=O)NC1CCN(Cc2ccccc2)CC1	none
O=S(=O)(c1ccc2ncn(O)c2c1)N1CCOCC1	none
COc1cccc(/C=C/C(=O)c2ccc3c(c2)OCO3)c1OC	none (no result: KLF5 inhibitor, SKKanGAS inh, IEC-6 cytotox, aSyn 5UTR inh)
O=C(N/N=C/c1ccc(Br)s1)c1cccc([N+](=O)[O-])c1	aSyn 5UTR inh 70
Cn1nnc(NC(=S)NC(=O)c2cccc3c(Cl)cccc23)n1	none
CCc1c(C)c(C#N)c2nc3ccccc3n2c1-n1nc(C)cc1C	none
CC(CN1CCOCC1)OC(=O)c1cccc(Cl)c1 (centres undefined)	none
COc1cc(NC(=O)c2ccco2)c(C(=O)OCC(=O)c2c[nH]c3ccccc23)cc1OC	CSC inhib 83
CCOc1ccccc1C(=O)Nc1c[nH]c(=O)[nH]c1=O	aSyn 5UTR inh 62 (no result: CSC inhib)
COc1cc(C2C3=C(Nc4ncnn42)c2ccccc2CC3)cc(OC)c1OC (centres undefined)	KLF5 inhibitor 78, IEC-6 cytotox 96, aSyn 5UTR inh 83
COc1cc2ccccc2cc1C(=O)NC(=S)Nc1ccc(C(=O)O)cc1	SKKanGAS inh 54
O=c1cc(-c2ccc(O)cc2)oc2ccc3ccccc3c12	CSC inhib 90 (no result: KLF5 inhibitor, SKKanGAS inh, IEC-6 cytotox, aSyn 5UTR inh)
Oc1c(Cl)cc(Cl)c2c1NCCC2	SKKanGAS inh 69 (no result: CSC inhib)
CC(=O)CC(c1ccccc1)S(=O)(=O)c1ccc([N+](=O)[O-])cc1 (centres undefined)	none
Clc1cc(CSc2ccccc2)nc(-c2ccccc2)n1	SKKanGAS inh 58 (no result: CSC inhib)
CC(=O)Nc1ccc(OC(=O)c2ccc(Br)c([N+](=O)[O-])c2)cc1	none
Cc1ccccc1C(=O)N/N=C/c1ccc([N+](=O)[O-])s1	aSyn 5UTR inh 93 (no result: CSC inhib)
COc1ccc(C2=C(C=O)Cc3ccccc3O2)cc1	aSyn 5UTR inh 98 (no result: KLF5 inhibitor, IEC-6 cytotox)
CCOC(=O)CCc1c(C)nc(-n2[nH]c(C)c(CCO)c2=O)[nH]c1=O	none
COc1ccc(C(=O)NNC(=S)NC(=O)C(C)(C)C)cc1	SKKanGAS inh 68, aSyn 5UTR inh inconclusive
CC1CCCCN1CCCNc1ccc(C(CC(N)=O)NC(=O)Cc2cccc3ccccc23)cc1[N+](=O)[O-] (centres undefined)	none
Cc1[nH]n(-c2ncc(-c3ccccc3)s2)c(=O)c1C(c1ccc(Cl)cc1)C(C#N)C#N (centres undefined)	SKKanGAS inh 61
Cc1ccc(N2NC(=O)/C(=C\c3cc4c(cc3[N+](=O)[O-])OCO4)C2=O)cc1C	CSC inhib 88
COc1ccc(CC(=O)NC(C)c2ccc(S(N)(=O)=O)cc2)cc1S(=O)(=O)N1CCOCC1 (centres undefined)	none
O=C1NN(c2ccccc2)C(=O)/C1=C/c1ccc(Sc2cccc3ccccc23)o1	SKKanGAS inh 50, CSC inhib 79
CCCC(=O)N1CCN(c2ccc(NC(=O)c3ccc(Br)o3)cc2)CC1	none
COc1ccc2nc(N3C(=O)CNC3=S)sc2c1	SKKanGAS inh 65
CC(=O)c1ccc(NC(=S)NCc2ccc(Cl)cc2Cl)cc1	none
COc1cccc(-c2sc3ccc(OC)cc3c2-c2ccc(OCCN3CCOCC3)cc2)c1	CSC inhib 104 (no result: KLF5 inhibitor, SKKanGAS inh, IEC-6 cytotox, aSyn 5UTR inh)
CCC(=O)N1c2ccccc2NC2=C(C(=O)CC(C)(C)C2)C1c1ccc(O)c(OC)c1 (centres undefined)	none
Cc1ccc(NC(=O)Cn2c(O)c(N=NC(=O)c3ccncc3)c3ccccc32)cc1	none
O=C(Cc1ccc(Cl)cc1)NCCc1c[nH]c2ccccc12	none
O=C(O)c1ccc2c3c(ncnc13)-c1ccccc1C2=O	SKKanGAS inh 59.0, aSyn 5UTR inh 106.6
CCOc1ccc(-n2c(O)c(/C=N/NC(=O)C3COc4ccccc4O3)c3ccccc3c2=O)cc1 (centres undefined)	SKKanGAS inh 73
O=C(CCl)N(c1ccc(Cl)cc1)c1c[nH]c2ccccc12	CSC inhib 88
CC12CCC(=O)N1C(C(=O)Nc1cccc(F)c1)CS2 (centres undefined)	none
COc1ccc(-c2noc(CCCC(=O)O)n2)cc1	aSyn 5UTR inh 89
O=C(CSc1nnc(-c2ccc(O)cc2)o1)Nc1ccccc1Br	none
COc1cccc(OC)c1C(=O)Nc1ccccc1Sc1ccccc1	none (no result: KLF5 inhibitor, IEC-6 cytotox)
CN(c1cccc(Cl)c1)S(=O)(=O)c1cccc(C(=O)Nc2nc3ccccc3[nH]2)c1	SKKanGAS inh 90
Cc1ccc2nc(-c3ccccn3)c(Nc3ccccc3C)n2c1	SKKanGAS inh 92, CSC inhib inconclusive
CC(C)N(C(=O)CSc1nnc(-c2ccc3c(c2)OCO3)n1C)C(C)C	none
Cc1coc2c1C(=O)C(=O)c1c-2ccc2c1CCCC2(C)C	aSyn 5UTR inh 63
N#CC1=C(N)N2C(=C(C#N)C1c1cccc(Br)c1)Nc1ccccc12 (centres undefined)	aSyn 5UTR inh inconclusive
COc1ccccc1C(=O)NNC(=O)c1cccc(F)c1	none
COC(=O)N/N=C/c1cc(Cl)cc(Cl)c1OCc1ccc(F)cc1	none
CC(C)(O)[C@@H]1[C@@H]2C[C@@]3(CC[C@]4(C)C(CCC5[C@@]6(C)CC[C@H](O)C(C)(C)C6CC[C@]54C)[C@@H]13)C(=O)O2 (some centres undefined)	none (no result: KLF5 inhibitor, IEC-6 cytotox)
Cn1nnnc1Sc1ncnc2scc(-c3cccc4c3sc3ccccc34)c12	CSC inhib 111 (no result: KLF5 inhibitor, SKKanGAS inh, IEC-6 cytotox, aSyn 5UTR inh)
O=C(NCc1ccccn1)Nc1cc(Cl)cc(Cl)c1	SKKanGAS inh 77
C/C(=N/Nc1cc(-c2ccccc2)nc(-c2ccccc2)n1)c1ccc(O)cc1	SKKanGAS inh 99, CSC inhib 106
COc1ccc(C(=O)NC(=S)NCCc2ccccc2)cc1	none
Cc1ccc(NC(=S)NC(=O)c2ccc(F)cc2)cc1S(=O)(=O)Nc1ccccc1Cl	CSC inhib 78.8
CCc1cc(=S)n2c([nH]c3ccccc32)c1C#N	none (no result: CSC inhib)
CN(C)c1ccc(C(=O)Nc2nnc(-c3ccc(Cl)cc3)o2)cc1	SKKanGAS inh 91
Cc1cccc(S(=O)(=O)Nc2cccc3c2C(=O)c2ccccc2-3)c1	none
CSc1ncccc1C(=O)NCCc1ccc(S(N)(=O)=O)cc1	none
C[C@H]1COC2=C1C(=O)C(=O)c1c2ccc2c1CCCC2(C)C	SKKanGAS inh 86, aSyn 5UTR inh 102
O=C(CSc1n[nH]c(-c2ccccn2)n1)Nc1ccc(F)cc1	aSyn 5UTR inh 72.8
O=S(=O)(NCc1ccccc1)c1ccc(-c2cnc(C3CC3)o2)cc1	none
COc1ccc(/C=C2/Sc3ccc(C(=O)N4CCc5ccccc5C4)cc3NC2=O)cc1	SKKanGAS inh 102
CC(C)C(O)(C#CCN1CCCCCC1)c1ccccc1 (centres undefined)	none
CCCCCCCCC(=O)NNC(=O)c1c(O)c2ccccc2n(CC)c1=O	SKKanGAS inh 106.4 (no result: CSC inhib)
COc1cc(C(=O)NS(=O)(=O)c2ccccc2C)ccc1Cc1cn(C)c2ccc(NC(=O)OC3CCCC3)cc12	SKKanGAS inh 68
O=C(N/N=C/c1ccc(Cl)cc1)c1sccc1OCc1ccc(F)cc1	aSyn 5UTR inh 73 (no result: CSC inhib)
Cc1cc2sc3ccccc3c(=O)c2c(C)c1O	none
O=C(Nc1nc2ccccc2[nH]1)c1ccccc1	none
